Screening results (PubChem BioAssay)
KDM5B inhibitor: inhibitors of human KDM5B histone demethylase | hit rate 2.6% among 220,000 | Potency, µM (highest dose often 57.7 µM), actives largely listed as inhibitors | KDM5B demethylase, FDH-coupled NADH fluorescence (FDH is formaldehyde dehydrogenase) | Q9UGL1 | AID 1347165; active means well fitted inhibition curve with a large enough effect; further: 0% is about no effect; nearly all actives have a fitted effect of over 70% in size
Target sequence (Q9UGL1 whole entry, looked up): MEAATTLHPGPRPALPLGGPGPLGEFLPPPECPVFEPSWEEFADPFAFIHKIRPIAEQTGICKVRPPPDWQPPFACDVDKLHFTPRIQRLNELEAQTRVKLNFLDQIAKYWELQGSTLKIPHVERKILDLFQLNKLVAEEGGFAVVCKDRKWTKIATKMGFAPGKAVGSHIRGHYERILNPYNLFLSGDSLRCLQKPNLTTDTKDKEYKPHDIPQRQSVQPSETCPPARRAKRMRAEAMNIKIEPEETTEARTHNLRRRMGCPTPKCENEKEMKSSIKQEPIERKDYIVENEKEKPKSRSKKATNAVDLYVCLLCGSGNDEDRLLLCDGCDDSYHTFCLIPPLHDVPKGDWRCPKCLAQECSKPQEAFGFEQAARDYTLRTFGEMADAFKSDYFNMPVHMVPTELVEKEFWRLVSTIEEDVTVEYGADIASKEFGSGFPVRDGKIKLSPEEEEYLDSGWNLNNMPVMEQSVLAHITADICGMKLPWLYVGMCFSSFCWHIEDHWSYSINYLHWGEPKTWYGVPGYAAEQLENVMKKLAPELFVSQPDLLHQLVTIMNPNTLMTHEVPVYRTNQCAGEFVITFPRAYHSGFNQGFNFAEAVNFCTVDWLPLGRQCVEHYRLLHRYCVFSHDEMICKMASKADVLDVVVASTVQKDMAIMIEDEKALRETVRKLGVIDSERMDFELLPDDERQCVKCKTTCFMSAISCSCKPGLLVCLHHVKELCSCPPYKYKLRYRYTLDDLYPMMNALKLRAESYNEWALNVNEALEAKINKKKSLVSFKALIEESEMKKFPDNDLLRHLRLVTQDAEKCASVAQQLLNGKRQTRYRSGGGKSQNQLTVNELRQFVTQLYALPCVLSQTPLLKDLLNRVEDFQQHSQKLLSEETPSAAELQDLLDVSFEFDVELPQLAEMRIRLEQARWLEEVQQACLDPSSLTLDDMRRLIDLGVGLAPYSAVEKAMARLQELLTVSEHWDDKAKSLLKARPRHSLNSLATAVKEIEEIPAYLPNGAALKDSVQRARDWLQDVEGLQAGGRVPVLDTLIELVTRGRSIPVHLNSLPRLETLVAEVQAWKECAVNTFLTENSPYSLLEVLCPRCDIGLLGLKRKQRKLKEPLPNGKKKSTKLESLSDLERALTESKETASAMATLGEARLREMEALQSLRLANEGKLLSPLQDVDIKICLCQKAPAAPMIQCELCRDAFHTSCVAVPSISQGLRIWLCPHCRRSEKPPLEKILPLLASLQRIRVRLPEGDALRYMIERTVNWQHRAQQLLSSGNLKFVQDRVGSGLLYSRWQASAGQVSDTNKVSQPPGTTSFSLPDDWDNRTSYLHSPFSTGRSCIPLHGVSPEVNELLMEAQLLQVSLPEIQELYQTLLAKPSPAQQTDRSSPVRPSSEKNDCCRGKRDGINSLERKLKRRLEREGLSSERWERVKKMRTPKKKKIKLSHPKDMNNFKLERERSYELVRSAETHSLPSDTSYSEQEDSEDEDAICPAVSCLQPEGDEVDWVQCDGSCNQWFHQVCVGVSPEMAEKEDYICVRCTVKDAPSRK
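Here, H3K4me3 peptide (12.5 µM in substrate mix) is demethylated by KDM5BΔAP, 200 nM final, after 10 min compound exposure. Formaldehyde product is coupled through FDH (0.25 U/mL in mix) to NADH fluorescence; 30-min ΔRFU feeds dose-response curves.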
The depositor's hits bear a star. The entries come from a sample that favours hits as a whole. Potency means the concentration at half of the fitted maximal effect.

For Cc1cc(C(=O)N[C@H]2[C@H](O)[C@H](O)C[C@@H]2c2ccc(N3CCOCC3)nc2)nn1C the results were KDM5B inhibitor 31.6µM*.
Screening Cc1nc2nc(N)c(C#N)cn2n1 returned KDM5B inhibitor inactive.
`Fc1ccc(-c2nnc3ccc(Nc4ccc(N5CCOCC5)cc4)nn23)nc1` gave KDM5B inhibitor inactive.
`Cc1nc(N2CCOCC2)cc(N2CCN(C(=O)c3cccc(C(F)(F)F)c3)CC2)n1` gave KDM5B inhibitor inactive.
For Cc1cc(C)nc(NNC(=O)CCNC(=O)c2ccccc2C)n1 the results were KDM5B inhibitor inactive.
For C[C@@H]1CN(C(=O)c2ccc3c(c2)NC(C)(CNc2ccccc2)CO3)C[C@H](C)O1 (stereo partly specified) the results were KDM5B inhibitor inactive.
Screening CC#CCn1cc2c3c(cccc31)[C@H](CC(C)C)N[C@H](C(=O)NCCOC)C2 returned KDM5B inhibitor inactive.
For COCc1ccc2c(c1)c(OC(C)(C)C(=O)NCC1CCOCC1)nn2CCC(C)C the results were KDM5B inhibitor 35.5µM*.
For Cn1cc(CN[C@H]2[C@H](O)[C@H](O)C[C@@H]2c2ccc(N3CCOCC3)nc2)cn1 the results were KDM5B inhibitor 39.8µM*.
`COC(=O)CNC(=O)c1cccc(C)c1` gave KDM5B inhibitor inactive.
Screening NS(=O)(=O)c1ccc(C(=O)N[C@H](c2cccs2)C2CC(O)C2)cc1 (stereo partly specified) returned KDM5B inhibitor inactive.
`Cn1ccc(NC(=O)c2ccc3c(c2)NC(C)(CCCCc2ccccc2)CO3)n1` (stereo unspecified) gave KDM5B inhibitor 31.6µM*.
O=C(CN1CCCCCC1)NCCc1c[nH]c2ccccc12 was read as KDM5B inhibitor inactive.
CN(Cc1ccccc1)C(=O)c1cc(-c2ccncc2)nc2ccccc12 was read as KDM5B inhibitor inactive.
COc1ccc(OCCN2CCN(C(=O)c3cc(C4CC4)nc4ccccc34)CC2)cc1 was read as KDM5B inhibitor inactive.
Screening COc1ccc(CN2CC3=C(C2=O)C(c2cc(OC)c(OC)c(OC)c2)NC(=O)N3)cc1 (stereo unspecified) returned KDM5B inhibitor inactive.
O=C1Nc2ccc(-c3cccc(C(F)(F)F)c3)cc2C(=O)N2CCN(C(=O)c3cccc(F)c3)C[C@H]12 was read as KDM5B inhibitor inactive.
CC(C)(C)c1ccnc(N[C@H]2CO[C@H]3[C@@H]2OC[C@@H]3NS(=O)(=O)c2cccs2)n1 was read as KDM5B inhibitor inactive.
`Clc1ccccc1C1(c2ccnc(-c3ccccn3)n2)CCNCC1` gave KDM5B inhibitor inactive.
`O=C(CNc1cc(Cl)ccc1N1CCOCC1)Nc1ccccc1Cc1ccccc1` gave KDM5B inhibitor inactive.
CCc1ccc([S+](=O)([O-])c2nnn3c2nc(NCCCOC)c2ccccc23)cc1 was read as KDM5B inhibitor 89.1µM*.
For CCC1CN(C(=O)N2CCC(C(=O)NCc3cccc(C)c3)CC2)c2cc(C)ccc2O1 (stereo unspecified) the results were KDM5B inhibitor inactive.
For Nc1nc(Cl)nc(Nc2ccccc2)c1[N+](=O)[O-] the results were KDM5B inhibitor inactive.
NCc1cccc(Oc2ncnc3ccccc23)c1 was read as KDM5B inhibitor inactive.
CCOc1ccccc1C(=O)N1CCC[C@H]1c1nc(-c2ccc(F)cc2)no1 was read as KDM5B inhibitor inactive.
O=C(NCCc1ccc(Cl)cc1)c1nc(-c2ccc(F)cc2)c2ccccn12 was read as KDM5B inhibitor 25.1µM*.
For CN(C(=O)c1ccc(NC(=O)C2CCCCC2)cc1)c1ccccc1 the results were KDM5B inhibitor inactive.
COc1ccc(C(=O)N2CCCn3nc(C)c(-c4ccccc4C(C)C)c32)cc1 was read as KDM5B inhibitor inactive.
O=C(NCc1ccc(Cl)cc1)c1nc(Cc2c[nH]c3ccccc23)no1 was read as KDM5B inhibitor inactive.
For Cc1ccc(S(=O)(=O)[C@H]2CS(=O)(=O)C[C@@H]2N2CCN(c3ncccn3)CC2)cc1 the results were KDM5B inhibitor inactive.
COc1ccc(CNC(=O)C(C)Sc2nc3cc(Cl)ccc3n2C)cc1 (stereo unspecified) was read as KDM5B inhibitor inactive.
For COc1ccc(C2(C(=O)NC3CCCN(c4ncccn4)C3)CC2)cc1 (stereo unspecified) the results were KDM5B inhibitor 22.4µM*.
For CC(C)C[C@@H]1N[C@H](C(=O)O)Cc2cn(CC3CCC3)c3cccc1c23 the results were KDM5B inhibitor 31.6µM*.
For Cc1ccc(-c2cc3c(ccn3C)c(C(=O)NCc3cccnc3)n2)cn1 the results were KDM5B inhibitor inactive.
Screening Cc1cc(F)ccc1-c1[nH]nc2ncc(-c3cnn(C)c3)nc12 returned KDM5B inhibitor inactive.
Screening NCCc1cccc(CN2CCCC(COc3ccccc3F)C2)c1 (stereo unspecified) returned KDM5B inhibitor inactive.
Screening O=C1NC2(CCCN(C(=O)Cc3ccccc3)C2)Oc2ccccc21 (stereo unspecified) returned KDM5B inhibitor inactive.
O=C(Nc1cnc(-c2ccccc2)nc1)C1CCCCC1 was read as KDM5B inhibitor inactive.
For COCCn1c(SCC(=O)Nc2ccc(C)cc2Br)nc2ccsc2c1=O the results were KDM5B inhibitor inactive.
Screening COc1ccc(CN2CCOc3nc(-c4cccc(C(F)(F)F)c4)ncc3C2=O)cc1 returned KDM5B inhibitor inactive.
`Brc1ccccc1-c1nnc(CN2CCc3ccccc3C2)o1` gave KDM5B inhibitor inactive.
For O=C(O)c1cccc(CSc2cc(Cl)ccc2Cl)c1 the results were KDM5B inhibitor inactive.
CN(C)c1ccc2ncccc2c1 was read as KDM5B inhibitor inactive.
For O=C(CNC(=O)c1ccc(F)cc1)OCc1cc(=O)n2ccsc2n1 the results were KDM5B inhibitor inactive.
For O=C1N[C@@H]2CCN(S(=O)(=O)c3ccccc3)[C@@H]2C(=O)N1c1ccc(Oc2ccccc2)cc1 the results were KDM5B inhibitor inactive.
CCCc1ccc(S(=O)(=O)NCCc2cccc3cccnc23)cc1 was read as KDM5B inhibitor inactive.
For COc1cc(F)ccc1-c1nc(N2CCOCC2)cc2c1CN(CC(F)(F)F)C2=O the results were KDM5B inhibitor 31.6µM*.
COc1ccc(-c2cnc3[nH]cc(CC(=O)N4CCC(OC)CC4)c3c2)cc1 was read as KDM5B inhibitor 35.5µM*.
Screening CCOC(=O)C1CCN(C(=O)CC(c2ccc(OC)c(OC)c2)c2c[nH]c3c(CC)cccc23)CC1 (stereo unspecified) returned KDM5B inhibitor inactive.
`O=C(NCc1ccccn1)c1ccc2c(c1)N(Cc1ccccc1)C(=O)c1ccccc1S2=O` (stereo unspecified) gave KDM5B inhibitor inactive.
`O=C(CSc1nc2ccc(Cl)cc2[nH]1)Nc1ccc(S(=O)(=O)N2CCCCC2)cc1` gave KDM5B inhibitor inactive.
Screening COc1cccc(Nc2ccc3c(n2)C(C)(C(=O)NCCc2cnc[nH]2)CN(C)C3)c1 (stereo unspecified) returned KDM5B inhibitor 39.8µM*.
Screening COc1ccc(Nc2nc(N3CCOCC3)c3nccnc3n2)cc1OC returned KDM5B inhibitor inactive.
For Cn1cccc1CN1CCC2(CC1)C(=NC1CCCC1)NC(=O)N2c1cc(F)cc(F)c1 the results were KDM5B inhibitor inactive.
O=[N+]([O-])c1ccc(Cl)c(/C=N/Nc2nc(Cl)c(Cl)cc2Cl)c1 was read as KDM5B inhibitor inactive.
Screening C=CCN(C)C(=O)[C@@H](C)C1CC[C@@]2(C)Cc3sc(CSc4ccccc4)nc3[C@@H](C)[C@@H]2[C@H]1O (stereo partly specified) returned KDM5B inhibitor inactive.
For CCn1nc(C(=O)OCC(=O)Nc2ccc(Cl)c(C(F)(F)F)c2)c2ccccc2c1=O the results were KDM5B inhibitor inactive.
